In PubChem BioAssay (EPA / NIEHS):
Calls of active or inactive are those of the source. The calls were made as follows: active = hit-call score of the fitted dose curve at least 0.9, where 1 is the maximum; inactive = score below 0.9.

Experiments:
[1] = read-out: growth arrest and DNA damage 45 (GADD45A), GADD45A (gene 1647); assay: LTEA_HepaRG_GADD45A: Life Technologies and Expression Analysis (LTEA) Assay for growth arrest and DNA damage 45 (GADD45A) using HepaRG (AID 2283458); conditions: mRNA level, 48 h; actives raise or lower the signal
In short: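 Differentiated HepaRG cells exposed 48 h in serum-free induction medium to 8 concentrations, top 100 uM in half-log steps, 0.5% DMSO. GADD45A mRNA quantified by qRT-PCR, normalized to ACTB, GAPDH and POLR2A; bidirectional fit versus DMSO.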

[2] = read-out: Forkhead box O3 (FOXO3), FOXO3 (gene 2309); assay: LTEA_HepaRG_FOXO3: Life Technologies and Expression Analysis (LTEA) Assay for Forkhead box O3 (FOXO3) using HepaRG (AID 2283459); conditions: mRNA level, 48 h; actives raise or lower the signal
In short: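 Differentiated human HepaRG cells, 48 h post-plating, exposed in duplicate for 48 h in serum-free induction medium; 8-point half-log series from 100 uM in 0.5% DMSO. FOXO3 mRNA by TaqMan qRT-PCR, normalized to ACTB/GAPDH/POLR2A; bidirectional fit versus DMSO.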

[3] = read-out: ABC Transporter (ABCB1), ABCB1 (gene 5243); assay: LTEA_HepaRG_ABCB1: Life Technologies and Expression Analysis (LTEA) Assay for ABC Transporter (ABCB1) using HepaRG (AID 2283460); conditions: mRNA level, 48 h; actives raise or lower the signal
In short: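 HepaRG cells exposed in duplicate for 48 h in serum-free induction medium to eight half-log concentrations up to 100 uM in 0.5% DMSO. ABCB1 mRNA quantified by qRT-PCR, normalised to ACTB, GAPDH and POLR2A; fitted bidirectionally versus DMSO.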

[4] = read-out: growth arrest and DNA damage 45 (GADD45B), GADD45B (gene 4616); assay: LTEA_HepaRG_GADD45B: Life Technologies and Expression Analysis (LTEA) Assay for growth arrest and DNA damage 45 (GADD45B) using HepaRG (AID 2283461); conditions: mRNA level, 48 h; actives raise or lower the signal
In short: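 Values are bidirectional concentration-response fits against 0.5% DMSO controls. Underlying data: qRT-PCR mRNA levels in human HepaRG liver cells treated 48 h in serum-free induction medium, eight concentrations topping at 100 uM.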

[5] = read-out: ABC Transporter (ABCB11), ABCB11 (gene 8647); assay: LTEA_HepaRG_ABCB11: Life Technologies and Expression Analysis (LTEA) Assay for ABC Transporter (ABCB11) using HepaRG (AID 2283463); conditions: mRNA level, 48 h; actives raise or lower the signal
In short: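 Differentiated human HepaRG cells in serum-free induction medium, dosed in duplicate for 48 h. Eight-point half-log series from 100 uM in 0.5% DMSO; ABCB11 mRNA by qRT-PCR, normalized to ACTB, GAPDH, POLR2A, fitted bidirectionally versus DMSO.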

[6] = read-out: ABC Transporter (ABCC2), ABCC2 (gene 1244); assay: LTEA_HepaRG_ABCC2: Life Technologies and Expression Analysis (LTEA) Assay for ABC Transporter (ABCC2) using HepaRG (AID 2283464); conditions: mRNA level, 48 h; actives raise or lower the signal
In short: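 Gene expression of ABCC2 was determined by qRT-PCR in HepaRG cells exposed 48 h to chemicals (highest 100 uM, half-log dilutions). Activity was fitted in both directions relative to 0.5% DMSO vehicle.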

[7] = read-out: Broad substrate specificity ATP-binding cassette transporter ABCG2 (Homo sapiens) (UniProt Q9UNQ0); assay: LTEA_HepaRG_ABCG2: Life Technologies and Expression Analysis (LTEA) Assay for ABC Transporter (ABCG2) using HepaRG (AID 2283465); conditions: mRNA level, 48 h; actives raise or lower the signal
In short: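 Differentiated HepaRG cells were exposed for 48 h in serum-free induction medium to 8 half-log concentrations, top 100 uM, in 0.5% DMSO. ABCG2 mRNA was measured by qRT-PCR, normalized to ACTB, GAPDH and POLR2A, with bidirectional fitting versus DMSO.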

[8] = read-out: ATP-citrate lyase (ACLY), ACLY (gene 47); assay: LTEA_HepaRG_ACLY: Life Technologies and Expression Analysis (LTEA) Assay for ATP-citrate lyase (ACLY) using HepaRG (AID 2283466); conditions: mRNA level, 48 h; actives raise or lower the signal
In short: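 Differentiated HepaRG cells exposed 48 h in serum-free induction medium to eight half-log concentrations up to 100 uM in 0.5% DMSO, duplicates. Transcript measured by Fluidigm TaqMan qRT-PCR, normalized to ACTB, GAPDH, POLR2A; bidirectional fit versus DMSO.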

[9] = read-out: Alkaline Phosphatase, Placental (ALPP) gene, ALPP (gene 250); assay: LTEA_HepaRG_ALPP: Life Technologies and Expression Analysis (LTEA) Assay for Alkaline Phosphatase, Placental (ALPP) gene using HepaRG (AID 2283468); conditions: mRNA level, 48 h; actives raise or lower the signal
In short: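 Expression of ALPP was quantified by qRT-PCR against three housekeeping genes in human HepaRG cultures treated for 48 h with an eight-point concentration series up to 100 uM. Activity in either direction was fitted relative to 0.5% DMSO.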

[10] = read-out: Bcl-2 (BAD) gene, BAD (gene 572); assay: LTEA_HepaRG_BAD: Life Technologies and Expression Analysis (LTEA) Assay for Bcl-2 (BAD) gene using HepaRG (AID 2283469); conditions: mRNA level, 48 h; actives raise or lower the signal
In short: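 Differentiated HepaRG cells were exposed in duplicate in 0.5% DMSO for 48 h to eight-point half-log concentrations up to 100 uM. BAD mRNA was measured by Fluidigm TaqMan qRT-PCR, normalized to ACTB, GAPDH and POLR2A, and fitted bidirectionally against DMSO.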

[11] = read-out: Bcl-2 (BAX) gene, BAX (gene 581); assay: LTEA_HepaRG_BAX: Life Technologies and Expression Analysis (LTEA) Assay for Bcl-2 (BAX) gene using HepaRG (AID 2283470); conditions: mRNA level, 48 h; actives raise or lower the signal
In short: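 Differentiated HepaRG cells exposed 48 h in serum-free induction medium, eight half-log concentrations from 100 uM, in duplicate, 0.5% DMSO vehicle. BAX mRNA by TaqMan qRT-PCR, normalised to ACTB, GAPDH and POLR2A.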

[12] = read-out: adenosine kinase (ADK) gene, ADK (gene 132); assay: LTEA_HepaRG_ADK: Life Technologies and Expression Analysis (LTEA) Assay for adenosine kinase (ADK) gene using HepaRG (AID 2283471); conditions: mRNA level, 48 h; actives raise or lower the signal
In short: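 Following 48 h exposure of HepaRG cells in 0.5% DMSO (top concentration 100 uM, duplicate wells), ADK mRNA induction or suppression was measured by qRT-PCR, normalised to ACTB/GAPDH/POLR2A, and fitted bidirectionally relative to vehicle.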

[13] = read-out: Alpha-fetoprotein (AFP) gene, AFP (gene 174); assay: LTEA_HepaRG_AFP: Life Technologies and Expression Analysis (LTEA) Assay for Alpha-fetoprotein (AFP) gene using HepaRG (AID 2283472); conditions: mRNA level, 48 h; actives raise or lower the signal
In short: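 Differentiated human HepaRG cells exposed 48 h in serum-free induction medium, 8-point half-log series from 100 uM in 0.5% DMSO, duplicate. AFP mRNA by qRT-PCR, normalized to ACTB, GAPDH, POLR2A; bidirectional fit vs DMSO.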

BCL2L11 (gene 10018) = assay: LTEA_HepaRG_BCL2L11: Life Technologies and Expression Analysis (LTEA) Assay for Bcl-2 (BCL2L11) gene using HepaRG (AID 2283473); conditions: mRNA level, 48 h; actives raise or lower the signal
In short: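 Cells were plated, cultured 48 h, switched to serum-free induction medium, then dosed in duplicate for 48 h at eight half-log concentrations up to 100 uM. Lysates underwent RNA isolation and TaqMan qRT-PCR; gain or loss versus DMSO was fitted.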

[14] = read-out: Apolipoprotein A-V (APOA5) gene, APOA5 (gene 116519); assay: LTEA_HepaRG_APOA5: Life Technologies and Expression Analysis (LTEA) Assay for Apolipoprotein A-V (APOA5) gene using HepaRG (AID 2283474); conditions: mRNA level, 48 h; actives raise or lower the signal
In short: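 Human liver HepaRG cells are treated 48 h with test chemicals (100 uM top, half-log dilutions, 0.5% DMSO). APOA5 mRNA induction or loss is measured by qRT-PCR relative to vehicle.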

[15] = read-out: Apoptosis regulator Bcl-2 (Homo sapiens) (UniProt P10415); assay: LTEA_HepaRG_BCL2: Life Technologies and Expression Analysis (LTEA) Assay for Bcl-2 gene using HepaRG (AID 2283475); conditions: mRNA level, 48 h; actives raise or lower the signal
In short: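 Differentiated human HepaRG cells in serum-free induction medium exposed 48 h, in duplicate, to 8-point half-log series from 100 uM in 0.5% DMSO. BCL2 mRNA by qRT-PCR (TaqMan/Fluidigm), normalized to ACTB, GAPDH, POLR2A; bidirectional fit against DMSO.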

[16] = read-out: Bcl-2 (BID) gene, BID (gene 637); assay: LTEA_HepaRG_BID: Life Technologies and Expression Analysis (LTEA) Assay for Bcl-2 (BID) gene using HepaRG (AID 2283476); conditions: mRNA level, 48 h; actives raise or lower the signal
In short: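 Gene expression by qRT-PCR in HepaRG cells after 48 h exposure, duplicate wells, eight half-log concentrations topping at 100 uM in 0.5% DMSO. Normalized to ACTB, GAPDH, POLR2A; bidirectional fitting relative to DMSO.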

[17] = read-out: ABC Transporter (ABCC3), ABCC3 (gene 8714); assay: LTEA_HepaRG_ABCC3: Life Technologies and Expression Analysis (LTEA) Assay for ABC Transporter (ABCC3) using HepaRG (AID 2283462); conditions: mRNA level, 48 h; actives raise or lower the signal
In short: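 Differentiated HepaRG liver cells receive test chemicals at eight concentrations (max 100 uM) for 48 h. Expression of ABCC3 is quantified by qRT-PCR against ACTB, GAPDH and POLR2A, and activity is fitted in both directions against the DMSO control.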

[18] = read-out: Peroxisomal acyl-coenzyme A oxidase 1 (ACOX1) gene, ACOX1 (gene 51); assay: LTEA_HepaRG_ACOX1: Life Technologies and Expression Analysis (LTEA) Assay for Peroxisomal acyl-coenzyme A oxidase 1 (ACOX1) gene using HepaRG (AID 2283467); conditions: mRNA level, 48 h; actives raise or lower the signal
In short: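 HepaRG cells, plated 48 h then switched to serum-free induction medium, were exposed in duplicate for 48 h to 8-point half-log concentrations up to 100 uM in 0.5% DMSO. ACOX1 mRNA was measured by qRT-PCR, normalized to ACTB/GAPDH/POLR2A, and fitted bidirectionally versus DMSO.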

[19] = CEETOX_H295R_TESTO: CeeTox H295R High-throughput Steroidogenesis Assay for Testosterone (TESTO) (AID 2283457); conditions: actives raise or lower the signal
In short: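 Testosterone synthesis is assessed in human adrenocortical H295R cells after 48 h of chemical exposure, using HPLC-MS/MS of extracted medium. Activity is fitted in both directions against DMSO control.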

Measured: AC50

Sequence of Apoptosis regulator Bcl-2 (Homo sapiens) (P10415 whole entry, looked up): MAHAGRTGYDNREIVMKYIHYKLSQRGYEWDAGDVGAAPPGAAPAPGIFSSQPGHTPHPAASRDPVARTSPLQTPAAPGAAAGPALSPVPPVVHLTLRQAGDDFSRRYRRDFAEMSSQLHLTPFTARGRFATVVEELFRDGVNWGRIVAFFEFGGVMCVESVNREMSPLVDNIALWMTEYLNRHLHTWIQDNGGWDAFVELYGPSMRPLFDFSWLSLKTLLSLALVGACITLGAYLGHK
Sequence of Broad substrate specificity ATP-binding cassette transporter ABCG2 (Homo sapiens) (Q9UNQ0 whole entry, looked up): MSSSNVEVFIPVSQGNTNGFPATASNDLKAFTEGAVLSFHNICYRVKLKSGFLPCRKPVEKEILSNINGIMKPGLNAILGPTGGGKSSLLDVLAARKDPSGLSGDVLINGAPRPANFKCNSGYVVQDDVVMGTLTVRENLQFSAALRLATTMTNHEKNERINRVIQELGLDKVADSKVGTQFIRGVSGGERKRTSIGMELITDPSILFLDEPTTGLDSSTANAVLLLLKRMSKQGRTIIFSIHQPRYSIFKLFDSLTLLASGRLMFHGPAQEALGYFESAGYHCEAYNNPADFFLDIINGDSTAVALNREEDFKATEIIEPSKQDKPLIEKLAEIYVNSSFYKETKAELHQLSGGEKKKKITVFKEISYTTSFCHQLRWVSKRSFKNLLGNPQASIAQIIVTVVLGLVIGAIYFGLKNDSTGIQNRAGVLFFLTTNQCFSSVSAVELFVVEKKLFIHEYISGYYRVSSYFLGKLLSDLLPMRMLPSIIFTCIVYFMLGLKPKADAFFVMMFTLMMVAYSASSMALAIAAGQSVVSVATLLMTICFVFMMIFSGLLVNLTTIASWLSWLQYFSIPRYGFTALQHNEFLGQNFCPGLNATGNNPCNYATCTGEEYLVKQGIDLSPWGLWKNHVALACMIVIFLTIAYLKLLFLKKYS

CCCC(=O)OCC
inactive: [1] | [2] | [3] | [4] | [5] | [6] | [7] | [8] | [9] | [10] | [11] | [12] | [13] | BCL2L11 (gene 10018) | [14] | [15] | [16]

CCCCCCCCCCCCc1ccccc1
inactive: [1] | [2] | [3] | [4] | [17] | [5] | [6] | [7] | [8] | [18] | [9] | [11] | [12] | [13] | BCL2L11 (gene 10018) | [14] | [15] | [16]

CCOc1cccc(-n2cc(C(=O)N3CCN(c4cc(C(=O)O)c5ccccc5c4)CC3)nc2-c2ccc(C)cc2)c1
inactive: [19] | [4] | [17] | [10]
active: [1] 13.4 µM | [2] 77.2 µM | [5] 35.5 µM | [6] 77.1 µM | [7] 85.6 µM | [8] 86.6 µM | [9] 24.1 µM | [11] 12.5 µM | [12] 82.9 µM | [13] 29.8 µM | BCL2L11 (gene 10018) 87.8 µM | [14] 64.2 µM | [15] 84.5 µM | [16] 80.7 µM

O=C(O)CC(O)C(=O)O (stereo not drawn)
inactive: [1] | [2] | [3] | [4] | [17] | [5] | [6] | [7] | [8] | [9] | [11] | [12] | [13] | BCL2L11 (gene 10018) | [14] | [15] | [16]

CC(C)=CCC/C(C)=C\CO
inactive: [1] | [2] | [3] | [4] | [17] | [5] | [6] | [7] | [8] | [18] | [9] | [11] | [12] | [13] | BCL2L11 (gene 10018) | [14] | [15] | [16]

Cc1ccc(S(=O)(=O)O)cc1C
inactive: [1] | [2] | [3] | [4] | [5] | [6] | [7] | [8] | [18] | [9] | [10] | [11] | [12] | [13] | BCL2L11 (gene 10018) | [14] | [16]

CN(C)c1ccc(Cc2ccc(N(C)C)cc2)cc1
active: [9] 61.6 µM | [13] 50 µM | [14] 76.1 µM
inactive: [1] | [2] | [4] | [17] | [5] | [6] | [7] | [8] | [18] | [10] | [11] | [12] | BCL2L11 (gene 10018) | [15] | [16]
